# Inconclusive results are not listed. The source made the active and inactive calls. How the source made its calls, unless noted: active means hit-call score of the fitted dose curve at least 0.9, where 1 is the maximum; inconclusive means response in the unintended direction; inactive means score below 0.9.
# How the values were obtained:
# [1] = biological target: Cellular tumor antigen p53 (Homo sapiens) (UniProt P04637); test: TOX21_p53_BLA_p4_ratio: Tox21 HCT-116 p53 Agonism Beta-lactamase Assay, Ratio, Phase 4 (AID 2283601)
# Cellular tumor antigen p53 (Homo sapiens), sequence (P04637 whole entry, looked up): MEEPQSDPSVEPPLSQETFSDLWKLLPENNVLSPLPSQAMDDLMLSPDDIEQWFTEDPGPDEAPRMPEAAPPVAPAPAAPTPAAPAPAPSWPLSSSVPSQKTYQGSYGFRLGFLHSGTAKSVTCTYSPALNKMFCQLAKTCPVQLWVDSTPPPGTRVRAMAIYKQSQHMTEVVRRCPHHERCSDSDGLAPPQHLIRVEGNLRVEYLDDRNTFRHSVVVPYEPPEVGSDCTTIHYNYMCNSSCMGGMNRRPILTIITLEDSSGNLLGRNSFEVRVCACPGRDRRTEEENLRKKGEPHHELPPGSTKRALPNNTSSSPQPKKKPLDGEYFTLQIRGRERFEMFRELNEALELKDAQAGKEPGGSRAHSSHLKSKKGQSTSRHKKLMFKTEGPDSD
# How it was run: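 HCT-116 p53 beta-lactamase reporter cells (4000/well) preincubated 5 h, then compound (217-fold dilution of DMSO stock) for 16 h at 37C. CCF4-AM substrate added 2 h at room temperature; 460/530 nm emission ratio fitted upward versus DMSO.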
# [2] = TOX21_p53_BLA_p5_viability: Viability Assessment in the Tox21 HCT-116 p53 Agonism Beta-lactamase Assay, Phase 5 (AID 2283600)
# How it was run: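 4000 cells/well; 5 h pre-incubation; DMSO compounds pin-transferred, 217-fold dilution; 16 h, 37C/5% CO2; CCF4-AM 2 h RT; CellTiter-Glo 30 min RT; luminescence.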
# [3] = biological target: PGR (gene 5241) (UniProt P06401); test: TOX21_PR_BLA_Followup_Antagonist_ratio: Tox21 HEK293 Progesterone Receptor (PR) Antagonism Beta-lactamase Follow-Up Assay, Ratio (AID 2283934);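 further: PR-UAS-bla HEK293T cells stimulated with 1 nM R5020 agonist for 16 hr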
# PGR (gene 5241), sequence (P06401 whole entry, looked up): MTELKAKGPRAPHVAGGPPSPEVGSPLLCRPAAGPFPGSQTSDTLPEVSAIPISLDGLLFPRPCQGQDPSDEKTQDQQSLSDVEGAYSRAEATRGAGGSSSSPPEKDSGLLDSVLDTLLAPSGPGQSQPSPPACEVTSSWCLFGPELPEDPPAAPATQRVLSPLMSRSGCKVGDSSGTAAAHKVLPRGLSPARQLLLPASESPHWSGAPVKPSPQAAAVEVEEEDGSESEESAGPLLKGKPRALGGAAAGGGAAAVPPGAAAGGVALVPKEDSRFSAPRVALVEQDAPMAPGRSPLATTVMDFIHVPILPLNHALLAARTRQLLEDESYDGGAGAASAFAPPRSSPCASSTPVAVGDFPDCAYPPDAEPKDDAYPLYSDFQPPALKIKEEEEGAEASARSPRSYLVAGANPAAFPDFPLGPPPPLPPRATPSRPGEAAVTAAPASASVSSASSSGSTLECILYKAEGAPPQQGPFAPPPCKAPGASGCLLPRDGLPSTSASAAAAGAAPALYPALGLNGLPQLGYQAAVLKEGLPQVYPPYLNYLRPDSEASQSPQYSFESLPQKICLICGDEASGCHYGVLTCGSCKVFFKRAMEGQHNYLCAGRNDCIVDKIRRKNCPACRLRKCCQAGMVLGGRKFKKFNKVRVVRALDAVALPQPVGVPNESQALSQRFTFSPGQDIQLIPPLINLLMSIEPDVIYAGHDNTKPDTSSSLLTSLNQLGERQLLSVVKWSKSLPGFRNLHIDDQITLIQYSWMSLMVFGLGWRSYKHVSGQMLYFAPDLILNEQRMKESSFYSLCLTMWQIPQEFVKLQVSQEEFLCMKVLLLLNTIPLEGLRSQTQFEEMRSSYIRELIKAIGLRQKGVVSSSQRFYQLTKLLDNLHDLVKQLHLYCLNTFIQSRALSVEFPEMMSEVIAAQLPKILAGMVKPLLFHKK
# How it was run: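 Antagonist mode used 1 nM R5020 (final) as agonist on a beta-lactamase reporter line in HEK293T cells. Activity was taken from the substrate cleavage ratio after 16 hr exposure.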
# [4] = TOX21_PR_BLA_Followup_Agonist_viability: Viability Assessment in the Tox21 HEK293 Progesterone Receptor (PR) Agonism Beta-lactamase Follow-Up Assay (AID 2283935);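 further: cells exposed to compound for 16 hr at 37 °C; signal loss means lower viability so actives are cytotoxic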
# How it was run: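 Multiplexed viability counter-screen: ATP-coupled luciferase signal measured after 30 min at room temperature, following 16 hr compound treatment of PR-UAS-bla HEK293T cells grown in charcoal-stripped serum.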
# [5] = TOX21_PR_BLA_Followup_Antagonist_viability: Viability Assessment in the Tox21 HEK293 Progesterone Receptor (PR) Antagonism Beta-lactamase Follow-Up Assay (AID 2283936);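 further: hits lower the luminescence signal meaning cytotoxicity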
# How it was run: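 PR-UAS-bla HEK293T cells (3,000/well, 2% charcoal-stripped FBS) given compound plus R5020 agonist, 16 h at 37C. CellTiter-Glo added after bla read, 30 min at room temperature; luminescence loss indicates cytotoxicity.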
# [6] = system: Thyroperoxidase (TPO), gene 54314; test: CCTE_Simmons_AUR_rTPO: CCTE's Amplex UltraRed Assay for Thyroperoxidase (TPO) Inhibition, Simmons Lab (AID 2283662);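 on AC50: potency for loss of signal meaning inhibition of peroxidase activity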
# How it was run: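 Endpoint is decreased Amplex UltraRed fluorescence after a 30-min, 37C reaction of rat thyroid microsomes with 300 uM H2O2. Eight test concentrations (5 nM–87.5 uM final) in 0.5% DMSO, three biological replicates each.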
# [7] = biological target: Luciferin 4-monooxygenase (Photinus pyralis) (UniProt P08659); test: CCTE_Simmons_QuantiLum_inhib_2: CCTE's Firefly Luciferase Inhibition Assay, Simmons Lab (AID 2283767);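 on AC50: potency for inhibitors that lower luciferase luminescence relative to DMSO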
# Luciferin 4-monooxygenase (Photinus pyralis), sequence (P08659 whole entry, looked up): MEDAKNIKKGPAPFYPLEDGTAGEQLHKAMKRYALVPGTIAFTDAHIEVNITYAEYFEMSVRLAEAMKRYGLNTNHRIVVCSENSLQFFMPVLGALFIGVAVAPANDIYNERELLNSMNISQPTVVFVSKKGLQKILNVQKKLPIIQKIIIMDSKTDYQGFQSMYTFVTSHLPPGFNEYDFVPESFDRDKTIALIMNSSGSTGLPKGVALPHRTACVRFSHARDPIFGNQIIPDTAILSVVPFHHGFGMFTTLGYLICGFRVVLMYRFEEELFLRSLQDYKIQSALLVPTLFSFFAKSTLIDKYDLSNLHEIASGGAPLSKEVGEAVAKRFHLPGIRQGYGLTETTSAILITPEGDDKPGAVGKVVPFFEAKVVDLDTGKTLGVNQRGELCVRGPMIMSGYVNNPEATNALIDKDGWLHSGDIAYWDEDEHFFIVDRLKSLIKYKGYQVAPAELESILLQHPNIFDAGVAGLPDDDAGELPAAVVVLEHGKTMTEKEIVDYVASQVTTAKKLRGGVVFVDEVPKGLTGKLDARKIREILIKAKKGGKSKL
# How it was run: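 Counter-screen for nonspecific enzyme inhibition: purified firefly luciferase incubated 30 min at 37C with chemicals up to 87.5 uM final, then luminescence measured after luciferin/dATP injection; activity fitted against DMSO baseline.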
# [8] = ACEA_ER_AUC_viability: ACEA Biosciences xCELLigence Real-Time Cell Analysis on Estrogen Receptor Agonism for Viability (AID 2283782);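 further: continuous compound exposure with impedance area under curve over 80 h; hit means loss of impedance signal meaning reduced cell growth or viability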
# How it was run: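 T47D cells preconditioned in phenol red-free RPMI with charcoal-stripped FBS, then dosed with 8-point 1:4 series from 100 uM (up to 0.5% DMSO). Impedance monitored up to ~80 h; area-under-curve loss versus DMSO taken as viability.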
# [9] = CCTE_Simmons_CellTiterGLO_HEK293T: Viability Assessment in CCTE's Assays for Thyroperoxidase (TPO) Inhibition, Simmons Lab (AID 2283665);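 on AC50: cells exposed to compound for 24 h before readout; actives reduce ATP signal below DMSO vehicle meaning cytotoxicity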
# How it was run: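 Cytotoxicity counter-screen: human HEK293T cells in low-serum (1% FBS) medium receive test chemical, 5 nM to 87.5 uM final, for 24 h; ATP is quantified by luciferase luminescence.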
# [10] = CEETOX_H295R_MTT_cell_viability: Viability Assessment in the CeeTox HT-H295R MTT Assay (AID 2283718; active means hit-call score of the fitted dose curve at least 0.9, where 1 is the maximum; inactive means score below 0.9)
# How it was run: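 Human H295R adrenal cells, prestimulated 48 h with 10 uM forskolin, were exposed 48 h to chemicals in 0.1% DMSO. Viability was measured in the same wells by MTT (0.5 mg/ml, 4 h, 37 C), absorbance 570/650 nm, as percent of controls.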
# [11] = CEETOX_H295R_11DCORT_noMTC: CeeTox H295R High-throughput Steroidogenesis Assay for 11-Deoxycortisol (11DCORT), maximum tolerated concentration (MTC) filtered results only (AID 2283911; active means hit-call score of the fitted dose curve at least 0.9, where 1 is the maximum; inactive means score below 0.9); settings: actives raise or lower the signal
# How it was run: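 Steroidogenesis was stimulated in H295R cells with 10 uM forskolin for 48 h before a 48 h chemical exposure. Secreted 11-deoxycortisol was measured by tandem mass spectrometry and fitted bidirectionally against DMSO controls.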
# [12] = CEETOX_H295R_OHPREG_noMTC: CeeTox H295R High-throughput Steroidogenesis Assay for OH-Pregnenolone (OHPREG), maximum tolerated concentration (MTC) filtered results only (AID 2283912; active means hit-call score of the fitted dose curve at least 0.9, where 1 is the maximum; inactive means score below 0.9); settings: actives raise or lower the signal
# How it was run: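 H295R cells prestimulated 48 h with 10 uM forskolin, then exposed 48 h to compound (0.1% DMSO). 17alpha-hydroxypregnenolone in medium measured by MTBE extraction and HPLC-MS/MS; bidirectional fit vs DMSO, concentrations not MTT/MTC-filtered.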
# [13] = CEETOX_H295R_OHPROG_noMTC: CeeTox H295R High-throughput Steroidogenesis Assay for OH-Progesterone (OHPROG), maximum tolerated concentration (MTC) filtered results only (AID 2283914; active means hit-call score of the fitted dose curve at least 0.9, where 1 is the maximum; inactive means score below 0.9); settings: actives raise or lower the signal
# How it was run: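 H295R cells prestimulated 48 h with 10 uM forskolin, then exposed 48 h to chemical (0.1% DMSO final). 17alpha-hydroxyprogesterone in medium quantified by HPLC-MS/MS after MTBE extraction; bidirectional fitting versus DMSO, concentrations not MTC-filtered.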
# [14] = CEETOX_H295R_ANDR_noMTC: CeeTox H295R High-throughput Steroidogenesis Assay for Androstenedione (ANDR), maximum tolerated concentration (MTC) filtered results only (AID 2283915; active means hit-call score of the fitted dose curve at least 0.9, where 1 is the maximum; inactive means score below 0.9); settings: actives raise or lower the signal
# How it was run: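 H295R cells, passage 10 or below, prestimulated 48 h with 10 uM forskolin, then exposed 48 h to chemical in 0.1% DMSO. Medium androstenedione extracted with MTBE, quantified by HPLC-MS/MS; concentrations not MTC-filtered; bidirectional fit versus DMSO.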
# [15] = CEETOX_H295R_CORTISOL_noMTC: CeeTox H295R High-throughput Steroidogenesis Assay for Cortisol, maximum tolerated concentration (MTC) filtered results only (AID 2283916; active means hit-call score of the fitted dose curve at least 0.9, where 1 is the maximum; inactive means score below 0.9); settings: actives raise or lower the signal
# How it was run: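 H295R human adrenal cells prestimulated 48 h with 10 uM forskolin, then exposed 48 h to chemical in 0.1% DMSO; cortisol in medium quantified by HPLC-MS/MS; bidirectional fit vs DMSO baseline, concentrations not MTT-filtered for MTC.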
# [16] = CEETOX_H295R_CORTIC_noMTC: CeeTox H295R High-throughput Steroidogenesis Assay for Corticosterone (CORTIC), maximum tolerated concentration (MTC) filtered results only (AID 2283917; active means hit-call score of the fitted dose curve at least 0.9, where 1 is the maximum; inactive means score below 0.9); settings: actives raise or lower the signal
# How it was run: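 H295R adrenal cells pre-stimulated 48 h with 10 uM forskolin, then exposed 48 h to chemical in 0.1% DMSO; corticosterone in medium quantified by HPLC-MS/MS, fitted bidirectionally versus DMSO without MTT-based concentration filtering.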
# [17] = CEETOX_H295R_DOC_noMTC: CeeTox H295R High-throughput Steroidogenesis Assay for DOC, maximum tolerated concentration (MTC) filtered results only (AID 2283918; active means hit-call score of the fitted dose curve at least 0.9, where 1 is the maximum; inactive means score below 0.9); settings: actives raise or lower the signal
# How it was run: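 H295R cells prestimulated 48 h with 10 uM forskolin, then exposed 48 h to chemical in 0.1% DMSO. 11-Deoxycorticosterone in medium measured by MTBE extraction and HPLC-MS/MS; bidirectional fit vs DMSO, no MTC filter.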
# [18] = CEETOX_H295R_ESTRADIOL_noMTC: CeeTox H295R High-throughput Steroidogenesis Assay for Estradiol, maximum tolerated concentration (MTC) filtered results only (AID 2283919; active means hit-call score of the fitted dose curve at least 0.9, where 1 is the maximum; inactive means score below 0.9); settings: actives raise or lower the signal
# How it was run: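 H295R human adrenal cells pre-stimulated 48 h with 10 uM forskolin, then exposed 48 h to chemical (0.1% DMSO final). Estradiol in medium measured by HPLC-MS/MS after MTBE extraction and dansyl derivatization; bidirectional fit versus DMSO, concentrations not MTT-filtered.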
# [19] = CEETOX_H295R_PROG_noMTC: CeeTox H295R High-throughput Steroidogenesis Assay for Progesterone (PROG), maximum tolerated concentration (MTC) filtered results only (AID 2283920; active means hit-call score of the fitted dose curve at least 0.9, where 1 is the maximum; inactive means score below 0.9); settings: actives raise or lower the signal
# How it was run: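 H295R cells, prestimulated 48 h with 10 uM forskolin, exposed 48 h to chemical in 0.1% DMSO. Medium progesterone quantified by MTBE extraction and HPLC-MS/MS; bidirectional fit versus DMSO, concentrations not MTT-filtered.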
# [20] = CEETOX_H295R_ESTRONE_noMTC: CeeTox H295R High-throughput Steroidogenesis Assay for Estrone, maximum tolerated concentration (MTC) filtered results only (AID 2283921; active means hit-call score of the fitted dose curve at least 0.9, where 1 is the maximum; inactive means score below 0.9); settings: actives raise or lower the signal
# How it was run: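 H295R cells prestimulated 48 h with 10 uM forskolin, then exposed 48 h to chemical in 0.1% DMSO; medium estrone measured by HPLC-MS/MS after MTBE extraction and dansyl derivatization, fitted bidirectionally versus DMSO without MTT-based MTC filtering.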
# [21] = CEETOX_H295R_TESTO_noMTC: CeeTox H295R High-throughput Steroidogenesis Assay for Testosterone (TESTO), maximum tolerated concentration (MTC) filtered results only (AID 2283924; active means hit-call score of the fitted dose curve at least 0.9, where 1 is the maximum; inactive means score below 0.9); settings: actives raise or lower the signal
# How it was run: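 H295R cells prestimulated 48 h with 10 uM forskolin, then exposed 48 h to chemicals in 0.1% DMSO final. Testosterone in medium quantified by MTBE extraction and HPLC-MS/MS; bidirectional fit versus DMSO, concentrations […] filtered by MTT-based maximum tolerated concentration.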
compound,measurement,setting,value
C[C@@H](O)C(=O)O,outcome,[1],inactive
Cc1cc(N)no1,outcome,[2],inactive
same,outcome,[1],inactive
Cc1ccc(C)c(N)c1,outcome,[2],inactive
same,outcome,[1],inactive
CCCOc1ccc2c(c1)CC[C@@H]1[C@@H]2CC[C@]2(C)C(OC)CC[C@@H]12 (stereo not given in full),AC50,[3],12.8 µM (active)
same,outcome,[4],inactive
same,outcome,[5],inactive
CCN1CCCC1CNC(=O)c1cc(S(=O)(=O)CC)c(N)cc1OC (stereo not given),outcome,[1],inactive
OC(c1ccccc1)c1ccccc1,outcome,[6],inactive
same,outcome,[7],inactive
CC1=CC(=O)CCC1,outcome,[8],inactive
O=C(O)c1c(Cl)ccc(Cl)c1Cl,outcome,[8],inactive
Oc1cccnc1,outcome,[6],inactive
same,outcome,[9],inactive
same,outcome,[7],inactive
O=Cc1c2ccccc2c(Cl)c2ccccc12,outcome,[1],inactive
C[C@]12CCC(=O)C=C1CC[C@@H]1[C@@H]2[C@@H](O)C[C@@]2(C)[C@H]1CC[C@]2(O)C(=O)CO,outcome,[3],inactive
same,outcome,[4],inactive
CCCC(=O)OCOC(=O)C1=C(C)NC(C)=C(C(=O)OC)C1c1cccc(Cl)c1Cl (stereo not given),outcome,[3],inactive
same,outcome,[4],inactive
same,outcome,[5],inactive
CN(C)C(=S)N(C)C,outcome,[6],inactive
same,AC50,[7],79.5 µM (active)
O=C1CC(c2ccc(O)cc2)Oc2cc(O)cc(O)c21 (stereo not given),AC50,[6],0.742 µM (active)
same,outcome,[9],inactive
same,outcome,[7],inactive
CSc1nc2ccccc2s1,outcome,[6],inactive
same,AC50,[9],53.6 µM (active)
same,AC50,[7],35.1 µM (active)
O=c1cc(O)cc[nH]1,outcome,[6],inactive
O=c1cccc(O)[nH]1,AC50,[6],9.01 µM (active)
same,outcome,[9],inactive
same,outcome,[7],inactive
O=c1[nH]c2ccccc2s1,AC50,[6],31.3 µM (active)
same,outcome,[7],inactive
O=C(NO)c1ccccc1O,AC50,[6],0.358 µM (active)
same,outcome,[7],inactive
CS(=O)(=O)OCCOS(C)(=O)=O,outcome,[10],inactive
same,outcome,[11],inactive
same,outcome,[12],inactive
same,outcome,[13],inactive
same,outcome,[14],inactive
same,outcome,[15],inactive
same,outcome,[16],inactive
same,outcome,[17],inactive
same,outcome,[18],inactive
same,outcome,[19],inactive
same,outcome,[20],inactive
same,outcome,[21],inactive
